# Bioassay records: PubChem, National Center for Advancing Translational Sciences (NCATS)
# NS1 function inh – inhibitors of influenza NS1 protein function | Potency, µM (series often up to 46.1 µM), inactives show at the highest dose activity, positive = more growth | 270,000 compounds, 0.4% hits; calls by dose curve; note: actives are rising curves; nearly all actives have a fitted effect of over 50% in size
#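 S. cerevisiae expressing influenza A NS1, grown in glucose, washed, then diluted 1:100 into pH 6.0 -URA galactose medium with 23 nl compound. Growth recovery read as OD600; NS1-free strain serves as control.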
# Pf growth 96h – P. falciparum growth inhibition at 96 hour, primary screen for plastid delayed-death inhibitors. P. falciparum luciferase reporter growth, 96 h. Potency, µM (doses to about 28.7 µM), for inactives: at the highest dose activity change, negative = inhibition, actives largely listed as inhibitors. 320,000 compounds, 6.9% hits; note: % is set by controls: 0 for no effect and ±100 for the full control effect
#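 Two-generation exposure (96 h) targets delayed-death phenotype. Reporter parasites carrying integrated firefly luciferase, in red cells at 2% hematocrit and 0.05% parasitemia final, kept at 37 C, 5% CO2; luminescence loss indicates inhibition.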
# HCV inhibitor – inhibitors of hepatitis C virus infection | Huh7.5.1 HCVcc-Cre infection, luciferase reporter, 44 h | Potency, µM (highest dose often 41.8 µM), without a hit: top-dose activity change, negative = inhibition, actives largely listed as inhibitors | 340,000 compounds, 3.4% hits; note: % is set by controls: 0 for no effect and ±100 for the full control effect
#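 Cells (1,000/well) were plated 4 h before compound, then infected with HCVcc-Cre virus (~0.5 moi). After 44 h further culture, infection was read as luciferase luminescence following a 15 min substrate incubation at room temperature.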
# Vaccinia mCherry – vaccinia inhibition (mCherry reporter); Vaccinia virus mCherry reporter infection, fluorescence; Potency, µM (doses to about 36.5 µM), for inactives: at the top dose activity change, negative = inhibition, hits mostly inhibitors; 310,000 compounds, 0.63% hits; AID 720579; calls by dose curve; tested in A549 cells; note: % is set by controls: 0 for no effect and ±100 for the full control effect; nearly all actives have a fitted effect of over 35% in size
# Vaccinia Venus – inhibitors of vaccinia virus (Venus reporter) | Potency, µM (highest dose often 36.5 µM), without a hit: at the highest dose activity change, negative = inhibition, actives largely listed as inhibitors | Vaccinia virus Venus reporter expression, fluorescence | 330,000 compounds, 0.46% hits; calls by dose curve; tested in A549 cells; note: % is set by controls: 0 for no effect and ±100 for the full control effect; nearly all actives have a fitted effect of over 30% in size
# Pf growth 48h – inhibits P. falciparum growth in the first generation, 48 h. P. falciparum luciferase growth in erythrocytes, 48 h. Potency, µM (highest dose often 28.7 µM), without a hit: top-dose activity change, negative = inhibition, most hits filed as inhibitors. 310,000 compounds, 5.9% hits. AID 504832; note: % is set by controls: 0 for no effect and ±100 for the full control effect
#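 In quantitative HTS format, infected erythrocytes bearing luciferase-reporter parasites were treated for a single generation at 37 C. Luminescence after adding detection reagent served as the growth measure.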
# An asterisk follows results filed as active; i = inactive; ? = inconclusive; · = no result given. Sampled rows, rich in hits. Any-hit rate of the full collection: about 11%. Unless noted, calls come from the whole dose curve; as a rule, active = well fitted inhibition curve with a large enough effect; inconclusive = small, poorly fitted or top-dose-only effect, or another doubt; inactive = no such curve, though single readings can be large or run the other way. Potency is the fitted concentration of half-maximal effect.
SMILES,NS1 function inh,Pf growth 96h,HCV inhibitor,Vaccinia mCherry,Vaccinia Venus,Pf growth 48h
Cc1cc(NC2CCCC2)n2ncc(-c3ccccc3)c2n1,-7%,-77%,?,3%,-6%,32%
COCCNC(=O)CSc1nc2cc(OC)c(OC)cc2c(=O)n1Cc1ccco1,-12%,42%,-28%,·,·,-18%
COC(=O)C1=C(C)N(C)C(C)=C(C(=O)OC)C1c1ccc(F)c(Br)c1,-13%,-11%,-14%,·,-9%,9.3µM*
CCN(C(=O)COC(=O)/C(C#N)=C/c1ccc(N(C)C)cc1)C1CCS(=O)(=O)C1 (configuration not stated),·,·,13%,-11%,5%,·
COc1cc(NC(=O)c2ccccc2Cl)ccc1NC(=O)c1cccs1,·,26%,-24%,-12%,-9%,142%
Cc1ncc(C[n+]2csc(CCOC(=O)CC34CC5CC(CC(C5)C3)C4)c2C)c(N)n1,-4%,50%,?,i,-13%,?
Nc1ccccc1OCP(=O)(c1ccccc1)c1ccccc1,12%,-14%,?,-3%,-8%,-10%
C[C@@H]1CN([C@H](C)CO)C(=O)CCCn2nncc2CO[C@H]1CN(C)C(=O)OCc1ccccc1,·,·,·,i,-8%,·
CC(Oc1ccccc1)C(=O)Nc1c2c(nn1-c1ccccc1)CS(=O)(=O)C2 (configuration not stated),-10%,37%,25%,-7%,3%,14%
Cc1cc(C)c(NC(=O)C2CC3CCC2C3)c(C)c1 (configuration not stated),10%,25%,10%,·,·,10µM*
O=c1cc(-c2ccccc2)nc(SCCOc2ccccc2Cl)[nH]1,2%,7.4µM*,-13%,·,·,7%
CCOc1ccccc1NC(=O)CSc1ncc(S(=O)(=O)c2ccc(C)c(C)c2)c(N)n1,·,·,·,-12%,-12%,·
Cc1c(CCOC(=O)CC23CC4CC(CC(C4)C2)C3)sc[n+]1Cc1ccccc1,14%,?,-8%,·,·,7.4µM*
O=C(NC1CCS(=O)(=O)C1)c1cccc(S(=O)(=O)N2CCCCC2)c1 (configuration not stated),-1%,·,3%,·,·,-13%
CC(NC(=O)c1ccccc1NC(=O)CN1CCc2ccccc2C1)c1ccccc1 (configuration not stated),-2%,13µM*,?,?,-16%,?
COc1cc(SC#N)ccc1N=Cc1c(C)[nH]n(-c2ccc(Cl)cc2)c1=O,1%,2.1µM*,12%,i,-8%,2.1µM*
CCCCCn1cc2c(c1-c1ccccc1Br)c(=O)n(C)c(=O)n2C,·,·,·,-9%,-6%,·
CC(NC(=O)COc1cc(=O)n(C)c2ccccc12)c1ccc2c(c1)OCCO2 (configuration not stated),-1%,8.3µM*,15%,·,·,14%
COCNc1nc(OCC#N)nc(N(C)C)n1,4%,?,-2%,·,·,29%
Cc1ccc(C)c(NC(=O)CSc2n[nH]c(-c3ccccn3)n2)c1,-27%,-7%,?,7.9µM*,?,?
O=C(O)c1ccc(S(=O)(=O)NC2CC2)cc1,-2%,72%,20%,·,·,0%
COc1ccc(S(=O)(=O)N2CCC(C(=O)NCC3CC3)CC2)cc1,2%,3%,-10%,i,-12%,10µM*
Cc1ccc(NC(=O)C2(NC(=O)c3cccc(N4C(=O)CSC4c4ccccc4)c3)CCCCC2)cc1 (configuration not stated),7%,?,?,·,·,?
OC(CN1CCNCC1)Cn1ccc2ccccc21 (configuration not stated),13%,?,·,·,·,0%
COc1ccc(/C=N/n2cnnc2)cc1Oc1nc(Cl)ncc1F,·,21%,11%,0%,0%,33%
N#C/C(=N\Nc1cccc([N+](=O)[O-])c1)C(=O)c1ccc(Br)cc1,·,?,10µM*,1.8µM*,?,?
CC(=O)c1ccc(N(C(=O)Cc2c[nH]c3ccccc23)C(C(=O)NC2CCCCC2)c2cccs2)cc1 (configuration not stated),1%,29%,?,·,·,3.7µM*
O=C(NC(=O)c1ccccc1)NC1(C(F)(F)F)OCCO1,0%,28%,·,·,·,·
C=CCOC(=O)C1=C(C)NC(SCC(=O)Nc2ccc(C)c(Cl)c2)=C(C#N)C1c1ccco1 (configuration not stated),-5%,?,6.3µM*,?,?,4.1µM*
